Inconclusive results are not listed. The source made the active and inactive calls. Unless noted, calls come from the whole dose curve; as a rule, active = well fitted curve in the direction sought with a large enough effect in the repeat runs; inconclusive = weak or mixed curves; inactive = no such curve, though single readings can be large; an effect the other way counts as inactive or inconclusive.
Columns and labels:
[1] = qHTS RealTime-Glo MT Cell Viability Assay in HEK293 cells - 0 hour (AID 1224880); note: top concentration of the series differs between compounds; nearly all actives have a fitted effect of over 45% in size
In short: (§1)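 Kinetic, non-lysing viability readout. Seed HEK293 (600/well) with reagent, incubate 5 h at 37 C/5% CO2, pin 23 nL compound in DMSO, incubate at 37 C, read luminescence at 0, 8, 16, 24, 32, 40 h.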

[2] = A CellTox Green Cytotoxicity Assay to monitor cytotoxicity in HEK293 cells - 32 hour (AID 1224881); note: nearly all actives have a fitted effect of over 40% in size
In short: (§2)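 Real-time, in one plate: 600 HEK293 cells/well with dead-cell DNA dye, pinned compound after 5 h, 37 C incubation over 40 h; viable cells give no appreciable fluorescence.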

[3] = A CellTox Green Cytotoxicity Assay to monitor cytotoxicity in HepG2 cells - 0 hour (AID 1224882); note: nearly all actives have a fitted effect of over 35% in size
In short: (§3)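 Cytotoxicity was tracked as dead-cell DNA fluorescence in HepG2 cells treated with test compounds at 37 C; each time-point value comes from one kinetic series spanning 0, 8, 16, 24, 32 and 40 h.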

[4] = A CellTox Green Cytotoxicity Assay to monitor cytotoxicity in HepG2 cells - 32 hour (AID 1224883); note: nearly all actives have a fitted effect of over 50% in size
In short: as §3

[5] = A CellTox Green Cytotoxicity Assay to monitor cytotoxicity in HEK293 cells - 8 hour (AID 1224884); note: nearly all actives have a fitted effect of over 35% in size
In short: as §2

[6] = qHTS RealTime-Glo MT Cell Viability Assay in HepG2 cells - 16 hour (AID 1224885); note: nearly all actives have a fitted effect of over 50% in size
In short: (§4)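 Real-time, nonlytic viability: 600 HepG2 cells/well mixed with NanoLuc enzyme plus prosubstrate; 5 h settle, compound (DMSO) added by pintool; luminescence monitored over 40 h at 37 C.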

[7] = qHTS RealTime-Glo MT Cell Viability Assay in HEK293 cells - 24 hour (AID 1224886); note: top concentration of the series differs between compounds; nearly all actives have a fitted effect of over 50% in size
In short: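 Cells + reagent dispensed (600 cells/well, HEK293) → 5 h at 37 C/5% CO2 → 23 nL compound in DMSO pinned → 40 h at 37 C → luminescence read at 0, 8, 16, 24, 32, 40 h.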

[8] = qHTS RealTime-Glo MT Cell Viability Assay in HEK293 cells - 8 hour (AID 1224887); note: top concentration of the series differs between compounds; nearly all actives have a fitted effect of over 50% in size
In short: as §1

[9] = qHTS RealTime-Glo MT Cell Viability Assay in HepG2 cells - 0 hour (AID 1224889); note: nearly all actives have a fitted effect of over 50% in size
In short: as §4

[10] = A CellTox Green Cytotoxicity Assay to monitor cytotoxicity in HepG2 cells - 8 hour (AID 1224890); note: nearly all actives have a fitted effect of over 45% in size
In short: as §3

[11] = qHTS assay to identify small molecule antagonists of the estrogen receptor alpha (ER-alpha) signaling pathway using the BG1 cell line in the presence of 0.1 nM 17-beta-estradiol - cell viability counter screen (AID 1259241); note: nearly all actives have a fitted effect of over 40% in size
In short: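 Cytotoxicity counter-screen: live-cell protease activity measured by fluorescence (30 min reagent step) in the same wells. Cells were VM7Luc4E2 with endogenous ER-alpha and ERE-driven luciferase, treated 22 hr at 37C alongside 0.1 nM 17beta-estradiol final.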

[12] = qHTS assay to identify small molecule antagonists of the androgen receptor (AR) signaling pathway using the MDA cell line in the presence of 0.5 nM R1881 - cell viability counter screen (AID 1259242); note: nearly all actives have a fitted effect of over 45% in size
In short: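 Cells seeded at 3,000/well and allowed 5 hr at 37C, 0% CO2 before compound transfer and R1881 (0.5 nM final) addition; 16 hr later, live-cell protease fluorescence indicated cytotoxicity.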

[13] = target: Estrogen receptor (Homo sapiens) (UniProt P03372); assay: qHTS assay to identify small molecule antagonists of the estrogen receptor alpha (ER-alpha) signaling pathway using the BG1 cell line in the presence of 0.1 nM 17-beta-estradiol (AID 1259244); note: nearly all actives have a fitted effect of over 50% in size
In short: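 Luciferase signal from VM7Luc4E2 ERE-reporter cells, co-dosed with test compound and 0.1 nM final 17beta-estradiol for 22 h, read with ONE-Glo.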

[14] = qHTS assay to identify small molecule phospholipidosis (PLD) inducers (AID 1259344; active = well fitted curve in the direction sought with a large enough effect; an effect the other way counts as inactive or inconclusive)
In short: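 Accumulated phospholipid, stained red by LipidTOX during 24 h compound treatment of HepG2 cells at 37 C, is quantified from images as pit number and intensity, normalised per cell using Hoechst-stained nuclei.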

[15] = qHTS assay to identify small molecule HDAC inhibitors (AID 1259364);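 note: wild-type HCT-116 cells with endogenous class I/II HDAC activity; top concentration of the series differs between compounds; nearly all actives have a fitted effect of over 45% in size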
In short: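 HCT-116 wt cells, 1,500/well, overnight attach. Compounds (DMSO) 2 h, 37 °C. HDAC-Glo I/II, 30 min RT. Luminescence.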

[16] = qHTS assay to identify small molecule HDAC inhibitors - cell viability counter screen (AID 1259365)
In short: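 CellTiter-Glo luminescence (30 min, room temperature) reported viability after a 2 h compound exposure at 37 C. Cells: wild-type HCT-116, 1,500 per well, seeded the night before.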

[17] = qHTS assay to identify small molecule agonists of the sonic hedgehog signaling (Shh) pathway - cell viability counter screen (AID 1259366); note: nearly all actives have a fitted effect of over 50% in size
In short: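 Cytotoxicity counter screen: CellTiter-Fluor reagent added after 23 h compound exposure, then 1 h at 37C and fluorescence read. Cells were 3T3 Gli1-Luc, seeded 2,000 per well and dosed 4 h post-plating.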

[18] = qHTS assay to identify small molecule antagonists of the sonic hedgehog signaling (Shh) pathway - cell viability counter screen (AID 1259367); note: nearly all actives have a fitted effect of over 55% in size
In short: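 CellTiter-Fluor signal in conditioned medium-stimulated 3T3 Gli1-Luc cells, 23 hr compound exposure, 37C.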

[19] = A CellTox Green Cytotoxicity Assay to monitor cytotoxicity in HEK293 cells - 16 hour (AID 1224888); note: nearly all actives have a fitted effect of over 35% in size
In short: as §2

[20] = target: Androgen receptor (Homo sapiens) (UniProt P10275); assay: qHTS assay to identify small molecule antagonists of the androgen receptor (AR) signaling pathway using the MDA cell line in the presence of 0.5 nM R1881 (AID 1259243); note: nearly all actives have a fitted effect of over 50% in size
In short: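 Luminescence from an AR/GR-responsive MMTV-luciferase construct in MDA-kb2 breast carcinoma cells, read 30 min after ONE-Glo, following 16 hr co-treatment with compounds and 0.5 nM R1881.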
% is set by controls: 0 for no effect and ±100 for the full control effect.

Sequence of Estrogen receptor (Homo sapiens) (P03372 whole entry, looked up): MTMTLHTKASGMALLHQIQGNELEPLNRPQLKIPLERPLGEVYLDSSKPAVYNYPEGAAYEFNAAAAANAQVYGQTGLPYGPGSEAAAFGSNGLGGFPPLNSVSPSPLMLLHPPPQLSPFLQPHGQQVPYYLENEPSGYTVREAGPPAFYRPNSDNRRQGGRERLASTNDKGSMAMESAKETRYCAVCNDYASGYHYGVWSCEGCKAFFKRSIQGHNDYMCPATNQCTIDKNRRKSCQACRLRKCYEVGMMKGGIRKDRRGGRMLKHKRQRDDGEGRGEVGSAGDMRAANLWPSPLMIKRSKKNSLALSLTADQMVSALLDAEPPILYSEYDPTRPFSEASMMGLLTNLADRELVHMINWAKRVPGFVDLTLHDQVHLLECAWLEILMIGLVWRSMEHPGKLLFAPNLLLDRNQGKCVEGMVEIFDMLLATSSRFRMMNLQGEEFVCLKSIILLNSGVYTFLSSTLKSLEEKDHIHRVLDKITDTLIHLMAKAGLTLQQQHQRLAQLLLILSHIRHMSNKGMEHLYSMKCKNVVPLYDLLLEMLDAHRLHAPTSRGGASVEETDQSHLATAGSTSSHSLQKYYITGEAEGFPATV
Sequence of Androgen receptor (Homo sapiens) (P10275 whole entry, looked up): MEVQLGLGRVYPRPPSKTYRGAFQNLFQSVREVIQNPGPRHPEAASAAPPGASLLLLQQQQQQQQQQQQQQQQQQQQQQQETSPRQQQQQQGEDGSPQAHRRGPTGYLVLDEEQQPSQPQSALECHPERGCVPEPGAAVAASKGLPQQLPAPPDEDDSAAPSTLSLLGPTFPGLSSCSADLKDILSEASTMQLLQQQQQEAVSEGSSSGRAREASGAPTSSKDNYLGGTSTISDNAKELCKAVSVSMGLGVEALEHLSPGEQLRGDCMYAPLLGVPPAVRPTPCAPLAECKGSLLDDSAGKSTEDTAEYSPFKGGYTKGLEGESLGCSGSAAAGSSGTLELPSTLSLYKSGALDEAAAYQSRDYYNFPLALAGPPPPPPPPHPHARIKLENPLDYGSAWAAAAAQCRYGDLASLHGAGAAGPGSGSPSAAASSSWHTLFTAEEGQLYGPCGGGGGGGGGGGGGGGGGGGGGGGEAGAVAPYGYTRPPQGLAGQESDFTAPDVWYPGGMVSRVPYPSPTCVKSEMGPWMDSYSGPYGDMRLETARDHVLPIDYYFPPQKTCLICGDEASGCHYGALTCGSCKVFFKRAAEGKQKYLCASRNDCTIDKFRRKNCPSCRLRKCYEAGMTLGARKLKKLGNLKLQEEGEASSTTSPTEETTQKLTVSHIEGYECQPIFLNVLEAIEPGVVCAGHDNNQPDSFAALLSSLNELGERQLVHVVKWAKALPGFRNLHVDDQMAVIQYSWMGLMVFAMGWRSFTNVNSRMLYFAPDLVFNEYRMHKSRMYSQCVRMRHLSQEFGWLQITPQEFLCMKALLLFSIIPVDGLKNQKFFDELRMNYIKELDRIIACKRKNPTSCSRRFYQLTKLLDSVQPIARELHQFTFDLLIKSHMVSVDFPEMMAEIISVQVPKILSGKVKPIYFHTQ

ClC(Cl)(Cl)Cl
inactive: outcome [1] | Potency [2] | outcome [3] | Potency [4] | Potency [5] | Potency [6] | Potency [7] | Potency [8] | outcome [9] | Potency [10] | outcome [11] | Potency [12] | Potency [13] | Potency [14] | Potency [15] | outcome [16] | Potency [17] | Potency [18]

CN(CCO)CCO
inactive: outcome [1] | Potency [2] | outcome [3] | Potency [4] | Potency [5] | Potency [6] | Potency [7] | Potency [8] | outcome [9] | Potency [10] | outcome [11] | Potency [12] | Potency [13] | Potency [15] | outcome [16] | Potency [17]

Cc1ccc2cc(C)ccc2c1
inactive: outcome [1] | Potency [2] | outcome [3] | Potency [4] | Potency [5] | Potency [6] | Potency [7] | Potency [8] | Potency [19] | outcome [9] | outcome [11] | Potency [12] | Potency [15] | outcome [16] | Potency [18]

CC(Cl)(Cl)Cl
inactive: outcome [1] | Potency [2] | outcome [3] | Potency [4] | Potency [5] | Potency [6] | Potency [7] | Potency [8] | Potency [19] | outcome [9] | Potency [10] | outcome [11] | Potency [12] | Potency [15] | outcome [16] | Potency [17] | Potency [18]

CCNc1nc(NCC)nc(SC)n1
inactive: outcome [1] | Potency [2] | outcome [3] | Potency [4] | Potency [5] | Potency [6] | Potency [7] | Potency [8] | outcome [9] | Potency [10] | outcome [11] | Potency [12] | Potency [13] | Potency [15] | outcome [16] | Potency [18]

O=C1CCCCC1Cl (stereo not drawn)
inactive: outcome [1] | Potency [2] | outcome [3] | Potency [4] | Potency [5] | Potency [6] | Potency [7] | Potency [8] | outcome [9] | Potency [10] | outcome [11] | Potency [12] | Potency [15] | outcome [16]

CCOC(=O)N(C)N=O
inactive: outcome [1] | Potency [2] | outcome [3] | Potency [5] | Potency [6] | Potency [7] | Potency [8] | Potency [19] | outcome [9] | Potency [10] | outcome [11] | Potency [12] | Potency [15] | outcome [16] | Potency [17]

Brc1c(Br)c(Br)c(Br)c(Br)c1Br
inactive: activity change, negative = cytotoxicity [1] 0% [at 6.97 µM] | cytotoxicity increase [2] 4.45% [at 6.97 µM] | cytotoxicity [3] 0.332% [at 6.97 µM] | cytotoxicity increase [4] 0.204% [at 6.97 µM] | cytotoxicity increase [5] 12.9% [at 6.97 µM] | activity change, negative = cytotoxic [6] -8.35% [at 6.97 µM] | activity change [19] 4.52% [at 6.97 µM, active compounds read high] | activity change, negative = cytotoxicity [9] 0.505% [at 6.97 µM] | activity change, negative = cytotoxicity [11] -4.2% [at 8.39 µM] | viability change, negative = cytotoxic [12] 7.8% [at 8.39 µM] | activity change, negative = inhibition [13] 3.5% [at 8.39 µM] | activity change, negative = inhibition [15] 4.51% [at 8.39 µM] | activity change, negative = cytotoxicity [16] 1.6% [at 8.39 µM] | viability change, negative = cytotoxic [17] 2.28% [at 8.39 µM] | viability change, negative = cytotoxic [18] 1.61% [at 8.39 µM]

CCSC(=O)Cl
inactive: outcome [1] | Potency [2] | outcome [3] | Potency [5] | Potency [6] | Potency [7] | Potency [8] | Potency [19] | outcome [9] | Potency [10] | outcome [11] | Potency [12] | Potency [20] | Potency [13] | Potency [15] | outcome [16] | Potency [18]
